Sampled rows, rich in hits. Any-hit rate of the full collection: about 9.3%.
FMDV inh = High Throughput Screening for Foot and Mouth Disease Virus Antivirals. FMDV antiviral cell-based qHTS. Potency, µM (titrated, usually from 57.9 µM), without a hit: at the highest dose activity change, negative = inhibition, hits mostly inhibitors. 1.2% of 410,000 active. AID 1159524, 2015; calls by dose curve; tested in HEK293T cells; note: read-out not given here; potency is the fitted concentration of half-maximal effect; nearly all actives have a fitted effect of over 45% in size
Sm TGR block = qHTS Assay for the Inhibitors of Schistosoma Mansoni Peroxiredoxins. 3% of 360,000 active. AID 485364, 2010. purified TGR, DTNB reduction, TNB absorbance 405 nm. Potency, µM (highest dose often 114 µM), inactives show at the top dose activity change, negative = inhibition, hits mostly inhibitors. Schistosoma mansoni thioredoxin glutathione reductase (TGR), Q962Y6; note: potency is the fitted concentration of half-maximal effect; nearly all actives have a fitted effect of over 60% in size
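TGR 20 nM + NADPH 100 uM (dispensed conc.), cpd preinc 15 min RT; start with NADPH (500 uM addition) then DTNB (15 mM addition). Kinetic TNB absorbance, 405 nm filter. Four-parameter Hill fit across titration.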
HCMV inh = qHTS Assay for inhibitors of the human cytomegalovirus (HCMV) | AID 1259415, 2018 | HFF cells, HCMV-luciferase reporter, 72 h; hits give low values | 4.5% of 410,000 active | activity change, negative = inhibition, % at 57.5 µM; in the data active = activity change below about -60%; inconclusive = no clear call, values can overlap the other calls; inactive = above about -39%
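Two-dose cell screen: HFF monolayers treated with compounds and infected with luciferase-expressing HCMV at 1 PFU/cell, 72 h at 37C, then lysed for luciferase measurement.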
HCV inh = qHTS Assay for Inhibitors of Hepatitis C Virus (HCV); Huh7.5.1 HCVcc-Cre infection, luciferase reporter, 44 h; Potency, µM (top dose mostly 41.8 µM), for inactives: at the top dose activity change, negative = inhibition, usual class: inhibitors; 3.4% of 340,000 active; note: potency is the fitted concentration of half-maximal effect
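1,000 cells/well; 4 h culture; + compound; + HCVcc-Cre (~0.5 moi); 44 h; luciferase substrate, RT 15 min; read 15 sec.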
Vaccinia Venus = qHTS for Stage-Specific Inhibitors of Vaccinia Orthopoxvirus: Venus Reporter Primary qHTS; Vaccinia virus Venus reporter expression, fluorescence; Potency, µM (top dose mostly 36.5 µM), for inactives: top-dose activity change, negative = inhibition, most hits filed as inhibitors; 0.46% of 330,000 active; AID 720580, 2013; calls by dose curve; tested in A549 cells; note: potency is the fitted concentration of half-maximal effect; nearly all actives have a fitted effect of over 30% in size
VACV mCherry inh = qHTS for Stage-Specific Inhibitors of Vaccinia Orthopoxvirus: mCherry Reporter Primary qHTS; Vaccinia virus mCherry reporter infection, fluorescence; Potency, µM (titrated, usually from 36.5 µM), for the others: at the highest dose activity change, negative = inhibition, actives largely listed as inhibitors; 0.63% of 310,000 active; calls by dose curve; tested in A549 cells; note: potency is the fitted concentration of half-maximal effect; nearly all actives have a fitted effect of over 35% in size
An asterisk follows results filed as active; [ ] = remark or other dose. Unless noted, calls come from the whole dose curve; as a rule, active = well fitted curve in the direction sought with a large enough effect; inconclusive = small, poorly fitted or top-dose-only effect, or another doubt; inactive = no such curve, though single readings can be large; an effect the other way counts as inactive or inconclusive. % is set by controls: 0 for no effect and ±100 for the full control effect.

What do the screens show for `CCCC(=O)NC(c1ccc(C)cc1)c1ccc2cccnc2c1O` (stereo unspecified)?
FMDV inh: -16.2%; Sm TGR block: 9.1%; HCV inh: 3.55µM*; Vaccinia Venus: inconclusive; VACV mCherry inh: inconclusive

What do the screens show for `O=S(=O)(c1ccc(Oc2ccc3c(c2)OCO3)c(S(=O)(=O)N2CCOCC2)c1)N1CCOCC1`?
Vaccinia Venus: -12.6%; VACV mCherry inh: 15.0%

What do the screens show for `Cc1ccc2c(C)c(C(=O)Nc3nnc(C)s3)oc2c1`?
FMDV inh: 30.5%; Sm TGR block: 4.2%; HCMV inh: -99.4*; HCV inh: 2.7%; Vaccinia Venus: 2.4%; VACV mCherry inh: -5.7%

How did Clc1ccc2c(c1)C(c1ccccc1Cl)=NCc1nncn1-2 do in these assays?
FMDV inh: 2.2%; Sm TGR block: -19.4%; HCMV inh: 25.5; HCV inh: inconclusive; Vaccinia Venus: -7.6%; VACV mCherry inh: -6.8%

Results for CCOc1ccc(N(CC(=O)NCc2ccco2)S(C)(=O)=O)cc1 ?
FMDV inh: 23.2%; Sm TGR block: 50.1µM*; HCMV inh: 46.4; HCV inh: 20.6%; Vaccinia Venus: -11.5%; VACV mCherry inh: -15.2%

What do the screens show for `COc1ccc(Cl)cc1NC(=O)N1CCN(S(=O)(=O)c2ccc3c(ccn3C)c2)CC1`?
FMDV inh: inconclusive; Sm TGR block: -13.2%; HCMV inh: 2.3; Vaccinia Venus: -19.8%; VACV mCherry inh: -28.0%

What do the screens show for `COc1ccc(-c2cc(=Nc3c(C)n(C)n(-c4ccccc4)c3=O)c3ccccc3o2)cc1`?
FMDV inh: -4.1%; Sm TGR block: inconclusive; HCMV inh: 89.0; HCV inh: inconclusive; Vaccinia Venus: -24.4%; VACV mCherry inh: -2.3%

Results for O=C(O)CCCCCN1C(=O)C2CCCCC2C1=O (stereo unspecified) ?
FMDV inh: 3.98µM*; Sm TGR block: 1.4%; HCMV inh: 12.7; HCV inh: -3.7%

What do the screens show for `COCCn1c(=N)c(C(=O)NCCc2ccccc2)cc2c(=O)n3cccc(C)c3nc21`?
FMDV inh: -14.1%; HCMV inh: -68.7*; HCV inh: 15.8%; Vaccinia Venus: 0.0%; VACV mCherry inh: -12.1%

Results for CC(=O)N1c2ccc(S(=O)(=O)NCCC(=O)Nc3cccc(Cl)c3)cc2CC1C (stereo unspecified) ?
FMDV inh: -2.2%; Sm TGR block: -5.6%; HCMV inh: -37.6; HCV inh: -21.9%; Vaccinia Venus: 0.0%[7.34 µM]; VACV mCherry inh: inactive[7.34 µM]

Results for CC(C(=O)OCC(=O)N1CCN(c2ccccc2)CC1)N1C(=O)c2ccccc2C1=O (stereo unspecified) ?
FMDV inh: -22.9%; Sm TGR block: -0.2%; HCMV inh: 38.8; HCV inh: 17.1%

How did COc1cc2c(cc1NC(=O)CSc1nc3ccccc3[nH]1)oc1ccccc12 do in these assays?
FMDV inh: -2.6%; Sm TGR block: 0.2%; HCMV inh: inconclusive; HCV inh: 8.91µM*; Vaccinia Venus: -20.9%; VACV mCherry inh: inconclusive

What do the screens show for `Cc1cc(C)n(-c2ccc(C(=O)Nc3ccc(C)c(S(=O)(=O)N(C)C)c3)cc2)n1`?
FMDV inh: 15.8µM*; Sm TGR block: -11.2%; HCMV inh: -80.7*; HCV inh: 10µM*; Vaccinia Venus: inconclusive; VACV mCherry inh: inconclusive

Results for O=C(CSc1nc(O)c(Cc2ccccc2)c(=O)[nH]1)Nc1nnc(SCc2ccccc2)s1 ?
FMDV inh: 0.8%; Sm TGR block: 4.9%; HCMV inh: inconclusive; HCV inh: -0.4%; Vaccinia Venus: -13.3%; VACV mCherry inh: inactive

Results for CCn1nc(NC(=O)c2ccco2)c2cc3ccccc3nc21 ?
FMDV inh: 1.4%; Sm TGR block: 2.6%[11.4 µM]; HCMV inh: 26.2; HCV inh: inconclusive; Vaccinia Venus: -10.1%; VACV mCherry inh: -6.8%

Results for O=C(Nc1ccc2oc(-c3cccc(Cl)c3Cl)nc2c1)c1cccc(Br)c1 ?
FMDV inh: -5.5%; Sm TGR block: -8.0%; HCMV inh: -74.4*; Vaccinia Venus: inconclusive; VACV mCherry inh: inconclusive

What do the screens show for `CC(C)(C)c1ccc(CC(=O)N2CCC2(C)C(=O)Nc2ccc3[nH]ncc3c2)cc1` (stereo unspecified)?
FMDV inh: -17.0%; HCMV inh: -86.2*; Vaccinia Venus: -24.9%; VACV mCherry inh: inconclusive

What do the screens show for `COC(=O)C1=C(c2ccccc2OCc2ccccc2)C[C@@H]2CC[C@H]1N2C(=O)NCc1ccc(C(C)(C)C)cc1`?
FMDV inh: -21.7%; Sm TGR block: 5.7%; HCMV inh: -16.0; HCV inh: inconclusive; Vaccinia Venus: inconclusive; VACV mCherry inh: -4.4%

What do the screens show for `Cc1ccc(S(=O)(=O)N2C[C@H]3n4c(=O)ccc(=O)n4C[C@H](OC(=O)NCc4ccccc4)[C@@]3(O)C2)cc1`?
FMDV inh: 0.0%; HCMV inh: -60.9*; Vaccinia Venus: inconclusive; VACV mCherry inh: inconclusive

How did Cc1cccc(OCC(=O)Nc2ccc3oc(=O)ccc3c2)c1C do in these assays?
FMDV inh: 2.9%; Sm TGR block: 16.0%; HCMV inh: inconclusive; HCV inh: -2.2%; Vaccinia Venus: -2.9%; VACV mCherry inh: -11.2%

What do the screens show for `CC1=Nc2ccccc2/C1=C\c1nc(-c2ccccc2)oc1O`?
FMDV inh: -4.6%; Sm TGR block: inconclusive; HCMV inh: 18.3; HCV inh: inconclusive

Results for COc1ccc(-c2c(C)oc3c(CN4CCN(C)CC4)c(O)ccc3c2=O)cc1 ?
FMDV inh: -10.0%; Sm TGR block: 0.2%; HCMV inh: -62.5*; HCV inh: 16.8%; Vaccinia Venus: -11.5%; VACV mCherry inh: -18.0%

How did Cc1ccc(S(=O)(=O)N2CCOCC2)cc1C(=O)N1CCN(Cc2ccccc2)CC1 do in these assays?
FMDV inh: -16.6%; Sm TGR block: 0.2%; HCMV inh: -16.6; HCV inh: 9.4%; Vaccinia Venus: -8.8%; VACV mCherry inh: -19.7%

How did O=C(Nc1cccc(F)c1)C1CCN(c2nc3ccccc3[nH]2)CC1 do in these assays?
FMDV inh: -11.0%; Sm TGR block: 3.3%; HCMV inh: active; Vaccinia Venus: -2.3%; VACV mCherry inh: inactive

How did COc1ccc(CNC(=O)C2CCCN2CCc2ccccc2)cc1OC (stereo unspecified) do in these assays?
FMDV inh: -29.7%; Sm TGR block: 2.1%; HCMV inh: -19.1; HCV inh: inconclusive; Vaccinia Venus: -3.7%; VACV mCherry inh: -10.3%
